Test results from PubChem BioAssay (NCATS).
Results filed as inconclusive are left out. Activity calls are given as the source filed them. Unless noted, calls follow the shape of the dose curve; as a rule, active = well fitted curve in the direction sought with a large enough effect; inconclusive = small, poorly fitted or top-dose-only effect, or another doubt; inactive = no such curve, though single readings can be large; an effect the other way counts as inactive or inconclusive.

Experiments:
[1] = Quantitative high throughput screen for delayed death inhibitors of the malarial parasite plastid, 96 hour incubation (AID 488745);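 also: luciferase-expressing P. falciparum in erythrocytes at 2% hematocrit and 0.1% parasitemia; series mostly up to about 29 µM; % is scaled to controls: 0 for no effect and ±100 for the full control effect; nearly all actives have a fitted effect of over 70% in size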
Procedure, shortened: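 Infected erythrocytes were added to compound in Albumax-supplemented RPMI 1640 at 0.1% parasitemia and 2% hematocrit (final), incubated 96 h at 37 C under 5% CO2, then luciferase reagent was added and luminescence measured.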

[2] = Quantitative high throughput screen for delayed death inhibitors of the malarial parasite plastid, 48 hour incubation (AID 488752); also: % is scaled to controls: 0 for no effect and ±100 for the full control effect; nearly all actives have a fitted effect of over 65% in size
Procedure, shortened: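 Readout is firefly luciferase luminescence from a reporter integrated into the parasite genome, with lower signal taken as inhibited growth. Infected red cells (0.1% parasitemia, 2% hematocrit final) are cultured with compound for one 48 h cycle at 37 C.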

[3] = target: Thioredoxin reductase 1, cytoplasmic (Rattus norvegicus) (UniProt O89049); experiment: qHTS Assay for Substrates of Mammalian Selenoprotein Thioredoxin Reductase 1 (TrxR1) (AID 488772);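 also: NADPH fluorescence in the first read after selenite addition and not the 8 min delta; series mostly up to about 57 µM; 0% is about no effect; a drop in NADPH fluorescence below the no-compound background marks a TrxR1 substrate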
Procedure, shortened: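 Quantitative HTS in Tris-HCl buffer at pH 7.5 with EDTA and Tween-20, using rat TrxR1, 400 uM NADPH and 400 uM selenite (final). A fall in initial NADPH fluorescence relative to background marked substrate behaviour.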

[4] = target: Thioredoxin reductase 1, cytoplasmic (Rattus norvegicus) (UniProt O89049); experiment: qHTS Assay for Inhibitors of Mammalian Selenoprotein Thioredoxin Reductase 1 (TrxR1) (AID 488773); conditions: Potency: inhibition;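 also: drop in NADPH fluorescence over an 8 min run after selenite addition; series mostly up to about 57 µM; % is scaled to controls: 0 for no effect and ±100 for the full control effect; nearly all actives have a fitted effect of over 40% in size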
Procedure, shortened: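 Steps: enzyme (90 nM) plus NADPH (400 uM final), 5 min at ~22 deg C; compound added, 15 min; selenite (400 uM final) added; fluorescence followed for 8 min. Concentration-response curves derived from the normalized delta values.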

[5] = target: Flap endonuclease 1 (Homo sapiens) (UniProt P39748); experiment: qHTS Validation Assay for the Inhibitors of Human Flap endonuclease 1 (FEN1) (AID 488816); also: % is scaled to controls: 0 for no effect and ±100 for the full control effect
Procedure, shortened: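 Readings taken at 0 and 15 min after starting the reaction with 50 nM (final) substrate supplied the signal. Compounds had first sat with 10 nM FEN1 reagent for 15 min at room temperature. Values come from Hill-equation concentration-response fits.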

[6] = target: M-phase phosphoprotein 8 (Homo sapiens) (UniProt Q99549); experiment: qHTS Validation Assay for Inhibitors for MPP8 Chromodomain Interactions with Methylated Histone Tails (AID 488949); also: top concentration of the series differs between compounds; % is scaled to controls: 0 for no effect and ±100 for the full control effect; nearly all actives have a fitted effect of over 55% in size
Procedure, shortened: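 MPP8 (50 nM) was pre-bound to 50 nM biotinylated H3(1-18)K9me3 peptide in PBS pH 7.4 with 0.01% Tween-20. Compounds were then added for 30 min at room temperature, and complex disruption was read by AlphaScreen with streptavidin donor and nickel-chelate acceptor beads.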

[7] = target: Chromobox protein homolog 1 (Homo sapiens) (UniProt P83916); experiment: qHTS Validation Assay for Inhibitors of HP1-beta Chromodomain Interactions with Methylated Histone Tails (AID 488953);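 also: loss of AlphaScreen luminescence from HP1-beta binding biotinylated H3K9me3 peptide; series mostly up to about 110 µM; % is scaled to controls: 0 for no effect and ±100 for the full control effect; nearly all actives have a fitted effect of over 50% in size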
Procedure, shortened: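 50 nM HP1-beta + 50 nM biotin-H3(1-18)K9me3, PBS pH 7.4, 0.01% Tween-20, 30 min RT; compound added, 30 min RT; AlphaScreen beads 10 ug/mL final, 30 min dark; luminescence read.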

[8] = target: Methanococcus maripaludis chaperonin (MmCpn) (UniProt Q6LX38); experiment: High-Throughput Screening for Modulators of Cytosolic Chaperonin Activity: MmCpn Primary Screen (AID 488978);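 also: 50 nM MmCpn enzyme hydrolysing 30 µM ATP at 37 °C; 0% is about no effect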
Procedure, shortened: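 MmCpn at 50 nM final was preincubated 5 min at RT with compound. ATP was then added at 30 uM final for 10 min at 37 C. ADP formed was detected by Transcreener HTRF (665/590 nm).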

[9] = target: Transient receptor potential cation channel subfamily V member 1 (Homo sapiens) (UniProt Q8NER1); experiment: HTS Assay for Compounds that Act as Enhancers of the Vanilloid Receptor 1 (AID 488979); also: 0% is about no effect
Procedure, shortened: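 Calcium influx kinetics via Fluo-8 (480/520 nm) in TRPV1-expressing cells, 2000/well cultured overnight at 35.5C. Compound-alone read 3 min (agonist phase), followed by EC20 capsaicin challenge for 2 min (enhancer phase).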

[10] = target: Thyrotropin receptor (Homo sapiens) (UniProt P16473); experiment: qHTS Assay for Antagonists of the Thyroid Stimulating Hormone Receptor (AID 488980); also: series mostly up to about 58 µM; 0% is about no effect
Procedure, shortened: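 TSHR-transfected HEK293 cells (2000/well) in HEPES-buffered HBSS with 70 uM RO 20-1724 were stimulated with 4 nM TSH (EC80, final) in the presence of compound. cAMP was measured by HTRF competition after lysis and 30 min at RT.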

[11] = target: D(1A) dopamine receptor (Homo sapiens) (UniProt P21728); experiment: HTS Assay for Allosteric Agonists of the Human D1 Dopamine Receptor: Primary Screen for Agonists (AID 488981); also: 0% is about no effect
Procedure, shortened: (§1)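 Calcium flux in an inducible, force-coupled HEK293 Trex D1 line (overnight at 30 C): agonist mode is the 180 s kinetic read after compound; potentiator mode is the following 180 s read after dopamine at EC20.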

[12] = target: D(1A) dopamine receptor (Homo sapiens) (UniProt P21728); experiment: HTS Assay for Allosteric Agonists of the Human D1 Dopamine Receptor: Primary Screen for Potentiators (AID 488982); also: 0% is about no effect
Procedure, shortened: as §1

[13] = target: D(1A) dopamine receptor (Homo sapiens) (UniProt P21728); experiment: HTS Assay for Allosteric Agonists of the Human D1 Dopamine Receptor: Primary Screen for Antagonists (AID 488983);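 also: calcium flux response to an EC80 dopamine challenge measured with no-wash dye; % is scaled to controls: 0 for no effect and ±100 for the full control effect; nearly all actives have a fitted effect of over 65% in size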
Procedure, shortened: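 Cells are induced with tetracycline and incubated overnight at 30 C, then loaded with calcium dye for 30 to 90 minutes at room temperature. Compound addition is followed by a 180 s read, then an EC80 dopamine addition and another 180 s read.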

[14] = Validation screen for small molecules that induce genotoxicity in human embryonic kidney (HEK293T) cells expressing luciferase-tagged ELG1 (AID 493106); also: 0% is about no effect
Procedure, shortened: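 Luminescence from an ELG1-luciferase fusion serves as the read-out, rising when genetic stress elevates ELG1 protein. HEK293T reporter cells (2,000 per well) received 23 nL compound, incubated 16 hr at 37 °C, then ONE-Glo for 30 min at room temperature.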

[15] = target: ATPase family AAA domain-containing protein 5 (Homo sapiens) (UniProt Q96QE3); experiment: Validation screen for small molecules that inhibit ELG1-dependent DNA repair in human embryonic kidney (HEK293T) cells expressing luciferase-tagged ELG1 (AID 493107);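 also: cells co-treated with the DNA-damaging agent 5-fluorouridine alongside compound; series mostly up to about 46 µM; % is scaled to controls: 0 for no effect and ±100 for the full control effect; inhibitors lower the ELG1-luciferase luminescence signal; nearly all actives have a fitted effect of over 70% in size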
Procedure, shortened: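 Luminescence from ONE-Glo, developed 30 min at room temperature, served as read-out of ELG1-luciferase levels. Beforehand, reporter HEK293T cells received 5-fluorouridine plus test compound for 16 hr at 37 °C.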

[16] = Nrf2 qHTS screen for inhibitors: Validation (AID 493153; active = well fitted inhibition curve with a large enough effect in the main read-out, with a control signal flat, not every such curve was filed as active); conditions: Potency: luciferase luminescence; viability change: measured here: cytotoxicity max response
Procedure, shortened: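 Luminescence from an ARE-firefly luciferase reporter in A549 cells gives Nrf2 inhibition; an earlier CellTiter-Fluor fluorescent read flags cytotoxicity. Cells in 5% FBS OPTI-MEM received compound dilution series for 18-24 h at 37°C.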

[17] = qHTS for Inhibitors of Cell Surface uPA Generation: Validation Assay (AID 493164); also: 0% is about no effect
Procedure, shortened: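 RAW 264.7 cells (4000/well) were plated overnight, then exposed for 18 h at 37 C, 5% CO2 to compounds in a 7-point 1:5 titration (2.45 nM–38.3 uM final). Intracellular ATP was read by ATP-Lite luminescence.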

[18] = target: Thyrotropin-releasing hormone receptor (Homo sapiens) (UniProt P34981); experiment: qHTS for Small Molecule Agonists and Allosteric Enhancers of Human TRH Receptor: Validation Screen for Agonists (AID 493127;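 active = calcium activation more than 3 SD above the typical response in the agonist read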;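 also: intracellular calcium rise by fluo-8 fluorescence before TRH EC20 addition; 0% is about no effect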); conditions: TRH receptor agonist cell assay; at 2 µM; stronger effect = higher value
Procedure, shortened: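 Cells 2000/well, 10% FCS, 18 h 33.5C/5% CO2 → fluo-8 Ca dye, RT 30 min–1.5 h → FDSS baseline 10 × 1 s → compound added → 230 cycles (1 s/cycle) agonist mode. TRH controls.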

[19] = target: ATP-dependent 6-phosphofructokinase (Trypanosoma brucei brucei) (UniProt O15648); experiment: qHTS Assay to Find Inhibitors of T. brucei phosphofructokinase: hit validation (AID 492961);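 also: luminescence reports ADP formed as PFK phosphorylates fructose-6-phosphate with ATP; series mostly up to about 51 µM; % is scaled to controls: 0 for no effect and ±100 for the full control effect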
Procedure, shortened: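 Measures ADP output of PFK (1.25 nM) at 0.1 mM ATP, 0.5 mM F6P, pH 8.0 TEA buffer with 5 mM MgCl2. No-enzyme wells define full inhibition; uninhibited enzyme wells define zero.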

Thyrotropin receptor (Homo sapiens), sequence (P16473 whole entry, looked up): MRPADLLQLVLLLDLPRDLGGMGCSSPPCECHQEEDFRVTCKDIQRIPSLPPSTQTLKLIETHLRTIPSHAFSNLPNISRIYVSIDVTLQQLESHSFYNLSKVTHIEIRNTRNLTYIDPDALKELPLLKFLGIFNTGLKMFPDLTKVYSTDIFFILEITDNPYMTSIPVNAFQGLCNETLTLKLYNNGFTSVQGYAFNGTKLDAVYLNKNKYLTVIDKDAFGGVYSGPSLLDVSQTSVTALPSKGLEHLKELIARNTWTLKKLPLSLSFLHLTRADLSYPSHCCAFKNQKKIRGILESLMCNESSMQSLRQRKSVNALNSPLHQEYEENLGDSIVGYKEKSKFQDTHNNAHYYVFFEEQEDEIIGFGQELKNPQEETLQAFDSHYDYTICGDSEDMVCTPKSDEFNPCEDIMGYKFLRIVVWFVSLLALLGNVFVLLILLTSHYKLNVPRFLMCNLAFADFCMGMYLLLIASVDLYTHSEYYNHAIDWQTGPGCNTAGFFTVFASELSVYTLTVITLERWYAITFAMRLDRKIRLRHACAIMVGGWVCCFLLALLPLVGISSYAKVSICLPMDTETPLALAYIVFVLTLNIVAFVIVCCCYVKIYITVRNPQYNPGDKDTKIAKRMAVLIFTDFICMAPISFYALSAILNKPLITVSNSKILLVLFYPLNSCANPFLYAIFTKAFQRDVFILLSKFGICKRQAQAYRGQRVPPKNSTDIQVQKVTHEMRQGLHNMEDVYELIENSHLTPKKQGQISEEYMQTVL
Flap endonuclease 1 (Homo sapiens), sequence (P39748 whole entry, looked up): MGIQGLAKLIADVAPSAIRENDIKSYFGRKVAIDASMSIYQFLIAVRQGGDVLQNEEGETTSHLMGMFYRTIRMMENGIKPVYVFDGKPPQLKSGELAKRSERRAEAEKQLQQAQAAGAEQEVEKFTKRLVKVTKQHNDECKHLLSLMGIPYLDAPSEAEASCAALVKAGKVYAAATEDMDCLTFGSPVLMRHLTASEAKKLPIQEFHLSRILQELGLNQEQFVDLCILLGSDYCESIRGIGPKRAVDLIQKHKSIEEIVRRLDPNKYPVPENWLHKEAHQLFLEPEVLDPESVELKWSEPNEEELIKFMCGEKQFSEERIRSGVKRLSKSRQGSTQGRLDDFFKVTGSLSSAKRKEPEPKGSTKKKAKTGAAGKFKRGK
Thioredoxin reductase 1, cytoplasmic (Rattus norvegicus), sequence (O89049 whole entry, looked up): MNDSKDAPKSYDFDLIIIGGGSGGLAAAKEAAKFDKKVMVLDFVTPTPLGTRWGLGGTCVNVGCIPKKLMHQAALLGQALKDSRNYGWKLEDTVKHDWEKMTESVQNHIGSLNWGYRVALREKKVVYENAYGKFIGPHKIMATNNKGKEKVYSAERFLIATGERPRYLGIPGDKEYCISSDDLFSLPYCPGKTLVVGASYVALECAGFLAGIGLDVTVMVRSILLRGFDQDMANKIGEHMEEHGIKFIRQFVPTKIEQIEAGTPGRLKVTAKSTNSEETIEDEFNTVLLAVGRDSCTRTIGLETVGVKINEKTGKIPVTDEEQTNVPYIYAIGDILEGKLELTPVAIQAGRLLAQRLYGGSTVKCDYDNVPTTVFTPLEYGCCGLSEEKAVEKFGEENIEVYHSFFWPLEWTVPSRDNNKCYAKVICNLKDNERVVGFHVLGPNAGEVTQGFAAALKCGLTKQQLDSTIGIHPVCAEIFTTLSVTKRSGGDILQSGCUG
M-phase phosphoprotein 8 (Homo sapiens), sequence (Q99549 whole entry, looked up): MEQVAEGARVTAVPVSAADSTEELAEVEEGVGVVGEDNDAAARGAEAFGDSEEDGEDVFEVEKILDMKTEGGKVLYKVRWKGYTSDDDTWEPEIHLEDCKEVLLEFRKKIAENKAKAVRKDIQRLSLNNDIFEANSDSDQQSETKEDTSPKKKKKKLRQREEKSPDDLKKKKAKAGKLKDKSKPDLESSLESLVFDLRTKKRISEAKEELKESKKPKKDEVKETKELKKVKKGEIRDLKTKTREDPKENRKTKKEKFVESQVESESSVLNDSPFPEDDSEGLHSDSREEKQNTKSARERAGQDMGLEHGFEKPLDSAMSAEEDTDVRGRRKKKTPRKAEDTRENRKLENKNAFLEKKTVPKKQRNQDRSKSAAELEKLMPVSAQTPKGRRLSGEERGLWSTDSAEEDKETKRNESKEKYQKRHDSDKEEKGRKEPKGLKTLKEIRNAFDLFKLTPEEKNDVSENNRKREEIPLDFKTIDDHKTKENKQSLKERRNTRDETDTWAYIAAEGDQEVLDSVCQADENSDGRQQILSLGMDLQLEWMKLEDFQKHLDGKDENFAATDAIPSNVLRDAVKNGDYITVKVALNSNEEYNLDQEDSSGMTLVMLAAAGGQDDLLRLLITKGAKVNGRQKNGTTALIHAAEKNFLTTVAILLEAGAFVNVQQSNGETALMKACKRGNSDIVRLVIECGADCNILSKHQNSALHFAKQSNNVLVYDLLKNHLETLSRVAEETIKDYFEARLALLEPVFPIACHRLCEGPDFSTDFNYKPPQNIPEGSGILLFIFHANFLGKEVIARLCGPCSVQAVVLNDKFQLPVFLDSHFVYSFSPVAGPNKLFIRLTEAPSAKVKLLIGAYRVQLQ
Methanococcus maripaludis chaperonin (MmCpn), sequence (Q6LX38 1-543): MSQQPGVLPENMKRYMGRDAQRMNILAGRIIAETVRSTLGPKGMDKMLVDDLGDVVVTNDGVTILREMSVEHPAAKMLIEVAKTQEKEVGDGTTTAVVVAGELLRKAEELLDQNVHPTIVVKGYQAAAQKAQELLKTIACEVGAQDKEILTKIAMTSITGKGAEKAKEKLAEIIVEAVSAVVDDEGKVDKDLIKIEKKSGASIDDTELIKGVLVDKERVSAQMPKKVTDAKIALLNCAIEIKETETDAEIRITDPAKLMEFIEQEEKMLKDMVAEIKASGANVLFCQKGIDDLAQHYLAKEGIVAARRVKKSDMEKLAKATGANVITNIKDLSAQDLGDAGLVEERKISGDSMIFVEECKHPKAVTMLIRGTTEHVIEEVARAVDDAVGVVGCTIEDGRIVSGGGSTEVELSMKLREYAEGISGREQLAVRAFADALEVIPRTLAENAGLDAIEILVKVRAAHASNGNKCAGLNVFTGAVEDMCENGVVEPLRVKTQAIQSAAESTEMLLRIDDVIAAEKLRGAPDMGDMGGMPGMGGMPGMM
Thyrotropin-releasing hormone receptor (Homo sapiens), sequence (P34981 whole entry, looked up): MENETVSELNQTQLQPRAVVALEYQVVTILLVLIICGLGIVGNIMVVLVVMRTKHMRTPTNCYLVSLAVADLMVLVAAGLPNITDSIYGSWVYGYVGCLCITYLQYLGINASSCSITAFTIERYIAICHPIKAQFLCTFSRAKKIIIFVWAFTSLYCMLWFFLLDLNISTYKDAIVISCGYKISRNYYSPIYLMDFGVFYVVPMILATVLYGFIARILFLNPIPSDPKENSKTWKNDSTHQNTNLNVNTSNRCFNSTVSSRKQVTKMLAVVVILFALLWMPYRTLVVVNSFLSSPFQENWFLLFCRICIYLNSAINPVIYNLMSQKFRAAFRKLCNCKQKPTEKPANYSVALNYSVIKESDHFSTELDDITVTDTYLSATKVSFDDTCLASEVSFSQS
Transient receptor potential cation channel subfamily V member 1 (Homo sapiens), sequence (Q8NER1 whole entry, looked up): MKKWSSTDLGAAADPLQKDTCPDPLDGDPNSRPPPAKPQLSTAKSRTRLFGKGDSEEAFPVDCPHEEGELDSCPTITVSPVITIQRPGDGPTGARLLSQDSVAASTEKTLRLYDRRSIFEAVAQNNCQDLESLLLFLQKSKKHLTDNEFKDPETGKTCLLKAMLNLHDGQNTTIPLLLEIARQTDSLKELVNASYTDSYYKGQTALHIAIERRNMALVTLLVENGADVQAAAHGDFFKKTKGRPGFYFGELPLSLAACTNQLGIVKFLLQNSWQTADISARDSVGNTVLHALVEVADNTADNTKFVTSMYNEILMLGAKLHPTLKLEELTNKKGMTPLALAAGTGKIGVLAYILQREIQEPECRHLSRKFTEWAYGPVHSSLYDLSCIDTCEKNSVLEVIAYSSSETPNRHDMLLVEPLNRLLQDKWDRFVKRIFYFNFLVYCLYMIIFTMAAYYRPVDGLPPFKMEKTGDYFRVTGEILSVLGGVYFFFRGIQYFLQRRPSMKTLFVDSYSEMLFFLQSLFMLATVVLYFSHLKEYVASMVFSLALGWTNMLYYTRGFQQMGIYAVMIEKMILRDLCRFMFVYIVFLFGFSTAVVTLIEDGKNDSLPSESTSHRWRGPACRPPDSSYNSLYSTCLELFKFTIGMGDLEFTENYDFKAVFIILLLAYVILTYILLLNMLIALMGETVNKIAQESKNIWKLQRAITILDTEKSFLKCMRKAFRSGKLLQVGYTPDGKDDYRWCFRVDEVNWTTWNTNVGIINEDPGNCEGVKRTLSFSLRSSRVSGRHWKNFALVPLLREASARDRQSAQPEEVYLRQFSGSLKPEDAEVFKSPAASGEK
D(1A) dopamine receptor (Homo sapiens), sequence (P21728 whole entry, looked up): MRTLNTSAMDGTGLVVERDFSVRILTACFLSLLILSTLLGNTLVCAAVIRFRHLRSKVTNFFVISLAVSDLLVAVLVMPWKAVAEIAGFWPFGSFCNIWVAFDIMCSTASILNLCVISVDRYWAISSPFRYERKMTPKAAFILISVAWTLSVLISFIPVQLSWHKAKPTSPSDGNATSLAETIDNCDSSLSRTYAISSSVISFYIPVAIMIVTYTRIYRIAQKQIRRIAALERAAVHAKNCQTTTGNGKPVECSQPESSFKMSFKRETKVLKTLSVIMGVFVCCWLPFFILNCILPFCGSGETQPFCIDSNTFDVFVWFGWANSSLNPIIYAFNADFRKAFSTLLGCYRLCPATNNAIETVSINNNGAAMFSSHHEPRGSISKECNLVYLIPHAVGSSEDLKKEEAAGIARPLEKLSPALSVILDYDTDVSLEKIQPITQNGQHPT
Chromobox protein homolog 1 (Homo sapiens), sequence (P83916 whole entry, looked up): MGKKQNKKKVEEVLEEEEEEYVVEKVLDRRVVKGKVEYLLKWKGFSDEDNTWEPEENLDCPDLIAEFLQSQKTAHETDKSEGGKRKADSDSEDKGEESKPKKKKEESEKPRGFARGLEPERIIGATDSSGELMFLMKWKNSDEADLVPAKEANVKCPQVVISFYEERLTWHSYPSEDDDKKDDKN

CCOC(=O)c1ncn2c1[C@@H]1CCCN1C(=O)c1cc(OC)ccc1-2
-9.51%: viability change [16]
inactive: Potency [1] | Potency [2] | outcome [3] | Potency [4] | Potency [5] | Potency [6] | Potency [7] | outcome [8] | outcome [9] | outcome [10] | Potency [11] | Potency [12] | Potency [13] | Potency [14] | Potency [15] | Potency [16] | outcome [17]

O=[N+]([O-])c1cc(O)c(O)c([N+](=O)[O-])c1
inactive: Potency [1] | Potency [2] | outcome [3] | Potency [4] | Potency [5] | Potency [6] | Potency [7] | outcome [8] | outcome [9] | outcome [10] | Potency [11] | Potency [12] | Potency [13] | Potency [14] | Potency [15] | activation [18] -0.438%

NC(N)=NOCC[C@H](N)C(=O)O
10.2%: viability change [16]
inactive: Potency [1] | Potency [2] | outcome [3] | Potency [4] | Potency [5] | Potency [6] | outcome [8] | outcome [9] | outcome [10] | Potency [11] | Potency [12] | Potency [13] | Potency [14] | Potency [15] | activation [18] -0.375% | Potency [16] | outcome [17]

C[N+]1(C)CCN(c2ccccc2)CC1
-2.09%: viability change [16]
inactive: Potency [1] | Potency [2] | outcome [3] | Potency [4] | Potency [5] | Potency [6] | outcome [8] | outcome [9] | outcome [10] | Potency [11] | Potency [12] | Potency [13] | Potency [14] | Potency [15] | activation [18] 0.438% | Potency [16] | outcome [17]

N[C@@H](Cn1oc(=O)[nH]c1=O)C(=O)O
inactive: Potency [1] | Potency [2] | outcome [3] | Potency [4] | Potency [5] | Potency [6] | Potency [7] | outcome [8] | outcome [9] | outcome [10] | Potency [11] | Potency [12] | Potency [13] | Potency [14] | Potency [15] | activation [18] -0.562% | Potency [16] | outcome [17]
-3.31%: viability change [16]

NNC(N)=O
-0.697%: viability change [16]
inactive: Potency [1] | Potency [2] | outcome [3] | Potency [4] | Potency [5] | Potency [6] | Potency [7] | outcome [8] | outcome [9] | outcome [10] | Potency [11] | Potency [12] | Potency [13] | Potency [14] | Potency [15] | activation [18] 0.625% | Potency [16]

CCCN(CCC)C1Cc2cc(OC)c(OC)cc2C1
11.4%: viability change [16]
inactive: Potency [1] | Potency [2] | outcome [3] | Potency [4] | Potency [5] | Potency [6] | Potency [7] | outcome [8] | outcome [9] | outcome [10] | Potency [11] | Potency [12] | Potency [13] | Potency [14] | Potency [15] | activation [18] -2.94% | Potency [16] | outcome [17]

C=CCN1CCC23c4c5ccc(O)c4O[C@H]2C(=O)CC[C@@]3(O)C1C5 (stereo partly drawn)
inactive: Potency [1] | Potency [2] | outcome [3] | Potency [4] | Potency [5] | Potency [6] | Potency [7] | outcome [8] | outcome [9] | outcome [10] | Potency [11] | Potency [12] | Potency [13] | Potency [19] | Potency [14] | Potency [15] | Potency [16]
2.4%: viability change [16]

NC(CCCCCP(=O)(O)O)C(=O)O (stereo not drawn)
inactive: Potency [1] | Potency [2] | outcome [3] | Potency [4] | Potency [5] | Potency [6] | Potency [7] | outcome [8] | outcome [9] | outcome [10] | Potency [11] | Potency [12] | Potency [13] | Potency [14] | Potency [15] | Potency [16]
13.6%: viability change [16]

C[C@H](Cc1ccc2c(c1)OC(C(=O)O)(C(=O)O)O2)NC[C@H](O)c1cccc(Cl)c1
0.983%: viability change [16]
inactive: Potency [1] | Potency [2] | outcome [3] | Potency [4] | Potency [5] | Potency [6] | Potency [7] | outcome [8] | outcome [9] | outcome [10] | Potency [11] | Potency [12] | Potency [13] | Potency [14] | Potency [15] | activation [18] 0.625% | Potency [16]

CC(=O)NBr
1.41%: viability change [16]
inactive: Potency [1] | Potency [2] | outcome [3] | Potency [4] | Potency [5] | Potency [6] | Potency [7] | outcome [8] | outcome [9] | outcome [10] | Potency [11] | Potency [12] | Potency [13] | Potency [14] | Potency [15] | Potency [16] | outcome [17]

COc1ccc2[nH]cc(CCN)c2c1
0.303%: viability change [16]
inactive: Potency [1] | Potency [2] | outcome [3] | Potency [4] | Potency [5] | Potency [6] | Potency [7] | outcome [8] | outcome [9] | outcome [10] | Potency [11] | Potency [12] | Potency [13] | Potency [14] | Potency [15] | Potency [16]

N[C@@H](CCl)C(=O)O
4.83%: viability change [16]
inactive: Potency [1] | Potency [2] | outcome [3] | Potency [4] | Potency [5] | Potency [6] | outcome [8] | outcome [9] | outcome [10] | Potency [11] | Potency [12] | Potency [13] | Potency [14] | Potency [15] | activation [18] 1.31% | Potency [16]

NCCCP(=O)(O)O
inactive: Potency [1] | Potency [2] | outcome [3] | Potency [4] | Potency [5] | Potency [6] | outcome [8] | outcome [9] | outcome [10] | Potency [11] | Potency [12] | Potency [13] | Potency [14] | Potency [15] | activation [18] 0.562% | Potency [16]
0.331%: viability change [16]
